The sample as a whole holds a higher share of hits than the screen did.
TTR transcr act = TTR transcription activation, primary screen. activation, % at 16.7 µM. SH-SY5Y TTR promoter Gaussia luciferase, luminescence; 100% = recombinant luciferase protein wells. AID 1117267. 1.3% of 92,000 active;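 active = activation above the mean of all tested compounds plus 3 SD, cut at about 9.5% in these data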;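 also: cells exposed to compounds for one day before reading; 0% = median of all test compound wells on the plate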
HuH7 TTR inh = counter-screen for TTR activators: TTR transcription inhibitors in HuH7 cells; shares compounds with TTR transcr act; HuH7 TTR promoter-Gaussia luciferase reporter, luminescence; inhibition, % at 16.7 µM; 4% of 1,100 active; AID 1117279;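 active = average inhibition above the solvent-only control wells' mean plus 3 SD, cut at about 15% in these data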;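 also: 0% = cells with DMSO only and 100% = cells with inhibitor control FD; inhibitors lower well luminescence so higher value means more inhibition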
TTR up confirm = human TTR transcription activation, confirmation; shares compounds with TTR transcr act; SHSY5Y TTR promoter Gaussia luciferase, luminescence; 100% = purified Lucia enzyme wells, no cells; activation, % at 16.7 µM; 1,100 tested, under 10 active;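 active = mean activation above a set limit taken from the earlier primary screen, cut at about 11% in these data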;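 also: 0% = DMSO-treated cells and 100% = recombinant Lucia luciferase without cells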
Active calls of the source: *.

SMILES	TTR transcr act	others
COc1ccc2nc3c(c(-c4ccccc4)c2c1)CCC3	-4
Cc1cc(C)cc(Oc2nc(-c3ccccc3)cc(C)c2S(C)(=O)=O)c1	3
O=[N+]([O-])c1cccc(S(=O)(=O)/N=C(/Nc2ccccc2)c2ccccc2)c1	0
CN(C)c1nc(N)c([N+](=O)[O-])c(NCC2CCCO2)n1 (configuration not stated)	0
CCCCNC(=O)C1(C)CCC(=O)N1CCc1c[nH]c2ccccc12 (configuration not stated)	2
CCOC(=O)[C@]12CCCC3=C1N(CCC3)C(=O)[C@@H](CC(=O)N1CCOCC1)C2	0
COc1ccc(/C=N/N2CCOCC2)cc1Cn1nc(C)c([N+](=O)[O-])c1C	9
COC(=O)c1cccc(COC(=O)c2cccnc2SC)c1	12*	HuH7 TTR inh=-3;TTR up confirm=0
COc1ccc(OC)c(CN2C(=O)CCCC2(C)c2nnnn2C2CCCC2)c1 (configuration not stated)	0
CC1CCC(=O)N(CCOc2ccccc2)CC1 (configuration not stated)	1
C/C(=N/NC(=O)Cc1cccn1C)c1ccccc1	0
O=c1[nH]cc([N+](=O)[O-])cc1Br	1
NNc1ccc(Cl)nn1	0
O=C(CCC(=O)N1CCN(S(=O)(=O)c2ccccc2)CC1)c1ccc(Br)cc1	4
CC1CCc2nc3ccccc3c(C(=O)OCC(=O)N(C)C3CCS(=O)(=O)C3)c2C1 (configuration not stated)	0
COc1ccc(CN2CCNC(=O)C2CC(=O)NC2CCCCCC2)c(F)c1 (configuration not stated)	-1
COc1ccc(OC)c(NC(=O)Nc2ccc3[nH]ccc3c2)c1	-1
COC(=O)[C@]1(CC(C)C)N[C@H](c2ccc(SC3CCCCC3)c(OC)c2)[C@@H]2C(=O)N(C)C(=O)[C@@H]21	0
O=[N+]([O-])c1cccn2cc(-c3ccc(Br)cc3)nc12	11*	HuH7 TTR inh=6;TTR up confirm=-1
O=C(NCCc1c[nH]c2ccccc12)OCc1cn(-c2ccc(F)cc2)nn1	2
CCC(OC(=O)c1ccco1)C(=O)NCc1ccc(OC)cc1 (configuration not stated)	-1
O=C(Nc1ccc(F)cc1)Nc1c(-c2ccc(F)cc2)nc2ncccn12	-1
CC(C)(C)CC(=O)Nc1cc2c3c(c1)CC(=O)N3CCC2	-1
COc1cc2cc(CN(CCc3cccc(C)c3)C(=S)NCCCN(C)C)c(=O)[nH]c2cc1OC	-1
O=C(NC(=S)Nc1ccc2ncccc2c1)c1ccccc1	-1
SMILES	TTR transcr act	others
COc1ccc(NC(=O)c2cc(C)on2)cc1OC	5
COP(=O)(O)C(C)NC(=O)OCc1ccccc1 (configuration not stated)	8
COc1cccc(C(=O)N2CCC[C@H]2C(=O)N2CCC[C@H]2C(=O)N[C@H](C)c2ccccc2)c1	-1
Nc1nc(NCC2CCCO2)nc(Nc2ccc(Cl)cc2)c1[N+](=O)[O-] (configuration not stated)	3
O=C(CCl)c1cc2c3c(c1)CC(=O)N3CCC2	11*	HuH7 TTR inh=75*;TTR up confirm=-4
Cc1c(C(O)(c2ccccc2)c2ccccc2)[n+]2ccccc2n1C	1
C#CCOCCOCCOCCNc1nc(N2CCN(C(=O)[C@H](CCC(=O)O)n3cc([C@@H](N)[C@H](C)CC)nn3)CC2)nc(N2CCN(C(=O)[C@H](CCC(=O)O)n3cc([C@@H](N)CCSC)nn3)CC2)n1	1
CCCCNC(=O)Nc1c(C(=O)OCC)[nH]c2ccccc12	1
O=C(NCCN1CCCC1)c1ccccc1Cl	0
COc1cc(-n2c(-c3ccccc3)n[nH]c2=S)c(OC)cc1Cl	0
O=S(=O)(Nc1ccccn1)c1cnc(Cl)c(Br)c1	20*	HuH7 TTR inh=-8;TTR up confirm=0
O=[N+]([O-])c1cccnc1N1CCOCC1	0
CCN1C(=O)[C@@H]2[C@@H](c3ccc(SC4CCCCC4)cc3)N3CCC[C@@]3(C(=O)OC)[C@@H]2C1=O	11*	HuH7 TTR inh=-4;TTR up confirm=0
CCn1c(=O)cc(SCC(=O)N2CCN(Cc3ccc4c(c3)OCO4)CC2)c2ccccc21	1
CN(Nc1cccc(Cl)c1)c1cccc(Cl)c1	11*	HuH7 TTR inh=-20;TTR up confirm=0
Cc1cc(Br)cc2c1N(C)C(=O)C2(c1ccc(O)cc1)c1ccc(O)cc1	47*	HuH7 TTR inh=-5;TTR up confirm=2
O=C1c2ccccc2NC(c2ccccc2)N1CCCN1CCOCC1 (configuration not stated)	-1
COc1cccc(CNC(=O)N2CCN(S(=O)(=O)c3ccc(Cl)cc3)CC2)c1	2
O=C(NCCc1nc2ccccc2[nH]1)c1cccc(Br)c1	4
C/C(=N\NC(=O)Cc1cccn1C)c1ccco1	0
COc1cc(Cl)c(CN2CCC(CCC(=O)NC3CC3)CC2)cc1OC	1
Cc1cccn2cc(-c3ccc(S(=O)(=O)N4CCOCC4)cc3)nc12	0
C/C=C/C(=O)OCC(=O)Nc1ccc(OC)c(Cl)c1	12*	HuH7 TTR inh=-10;TTR up confirm=1
CCN1CCCCC(NC(=O)c2ccc(F)cc2)C1=O (configuration not stated)	-1
C=CCC[C@@H](Cc1ccc(F)cc1)C(=O)OC[C@H](Cc1c[nH]c2ccccc12)NC(=O)[C@@H](CC=C)CC(=O)N[C@H](CO)Cc1ccccc1	-4
SMILES	TTR transcr act	others
O=C(N/C(=C/c1cccnc1)C(=O)N1CCOCC1)c1ccccc1F	20*	HuH7 TTR inh=-3;TTR up confirm=-1
O=C(CCN1CCOCC1)c1ccccc1	-2
Cn1cnc(Sc2ncnc3nc[nH]c23)c1[N+](=O)[O-]	38*	HuH7 TTR inh=0;TTR up confirm=0
CCCCNC(=O)c1cc(S(=O)(=O)N2CCCCC2)oc1C	0
O=S1(=O)c2ccc(N3CCC[C@@H]3CO)cc2O[C@H]2CCN1C2	0
Cc1ccc(S(=O)(=O)N(C)C)cc1NC(=O)C1CCCC1	11*	HuH7 TTR inh=-16;TTR up confirm=-1
O=C(CN(Cc1ccc(Br)cc1)S(=O)(=O)c1ccccc1)NCc1ccccn1	22*	HuH7 TTR inh=-22;TTR up confirm=1
O=C(NCCc1ccccc1)OCc1cn(-c2cccc(C(F)(F)F)c2)nn1	4
COc1ccc(/C=N/n2c(C)nnc2C)c(OC)c1OC	10*	HuH7 TTR inh=-6;TTR up confirm=0
CC(C)(C)NC(=O)C(c1cccnc1)N(C(=O)c1cnc[nH]1)c1ccc(C(C)(C)C)cc1 (configuration not stated)	-3
C/C=C/c1ccc([C@H]2[C@@H](CN(CC(C)C)S(=O)(=O)c3ccccc3[N+](=O)[O-])N(C(=O)Nc3cccc(OC)c3)[C@H]2CO)cc1	0
CC(NC(=O)COC(=O)c1ccccc1F)C1CC2CCC1C2 (configuration not stated)	-1
COC(=O)[C@]12C[C@H](CC(=O)N3CCN(C(=O)C4CC4)CC3)C(=O)N(CCc3ccc(OC)c(OC)c3)C1=C[C@H](COCc1ccccc1)O[C@@H]2C	2
CN(CC(=O)Nc1ccc(S(N)(=O)=O)cc1)C1CCCCC1	-1
CN(Cc1ccccc1)C(=O)[C@@H]1CCCN1C(=O)[C@@H]1CCCN1C(=O)c1cccc2ccccc12	3
CCOc1ccccc1NC(=O)CNC(=O)Cc1ccccc1	0
COc1cc2c(cc1OC)C1=NC(=O)CN1C(SCc1ccc(C)cc1)=N2	-2
COc1ccc(C2N(C(=O)CN3CCCC3)CCCN2S(=O)(=O)c2ccccc2)cc1 (configuration not stated)	-1
O=C(Cn1cnc2ccccc2c1=O)N1CCOCC1	12*	HuH7 TTR inh=-10;TTR up confirm=0
CCOc1ccc(N=C2SCC(=O)N2CC)cc1	18*	HuH7 TTR inh=-11;TTR up confirm=0

Source: PubChem BioAssay
